Source: PubChem BioAssay
Rows were chosen to be rich in hits. Some 7.4% of all compounds tested hit in one or more screens of this group.
Rab9 prom act = activates the Rab9 promoter; Huh7 Rab9 promoter-luciferase reporter, luminescence, 24 h; Potency, µM (top dose mostly 9.22 µM), inactives show at the top dose activation, negative = inhibition, usual class: activators; 2.8% of 320,000 active; AID 485297; note: % of control where 0% means no effect; nearly all actives have a fitted effect of over 60% in size
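Steps: seed 1500 Huh7 Rab9-luc cells per well, rest 2 h at 37 °C; add compound in DMSO; incubate 24 h; add luciferase reagent, 10 min ambient; read luminescence.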
SMN2 splice up = SMN2 splice variant enhancement; HEK293 SMN2-luciferase splicing reporter, luminescence, 30-36 h; Potency, µM (series often up to 46.1 µM), for inactives: top-dose activity change, positive = activation, most hits filed as activators; 2.8% of 210,000 active; note: % of control where 0% means no effect; nearly all actives have a fitted effect of over 55% in size
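HEK293 cells carry an SMN2 minigene-luciferase reporter in which exon 7 inclusion puts luciferase in frame. Cells were seeded at 2000 cells/well, attached for 10-12 hours, then exposed to compounds for 30-36 hours at 37C before ONE-Glo luminescence.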
FLuc modulator = inhibits or activates purified firefly luciferase, miR-21 counter-screen; purified FLuc, Km substrates, luminescence inhibition; Potency, µM (series often up to 57.5 µM), without a hit: top-dose activity change, negative = inhibition, actives largely listed as inhibitors; 6.9% of 360,000 active;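 note: plate controls were vehicle for no effect and reference inhibitor for full effect; nearly all actives have a fitted effect of over 55% in size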
Target sequence (P08659 whole entry, looked up): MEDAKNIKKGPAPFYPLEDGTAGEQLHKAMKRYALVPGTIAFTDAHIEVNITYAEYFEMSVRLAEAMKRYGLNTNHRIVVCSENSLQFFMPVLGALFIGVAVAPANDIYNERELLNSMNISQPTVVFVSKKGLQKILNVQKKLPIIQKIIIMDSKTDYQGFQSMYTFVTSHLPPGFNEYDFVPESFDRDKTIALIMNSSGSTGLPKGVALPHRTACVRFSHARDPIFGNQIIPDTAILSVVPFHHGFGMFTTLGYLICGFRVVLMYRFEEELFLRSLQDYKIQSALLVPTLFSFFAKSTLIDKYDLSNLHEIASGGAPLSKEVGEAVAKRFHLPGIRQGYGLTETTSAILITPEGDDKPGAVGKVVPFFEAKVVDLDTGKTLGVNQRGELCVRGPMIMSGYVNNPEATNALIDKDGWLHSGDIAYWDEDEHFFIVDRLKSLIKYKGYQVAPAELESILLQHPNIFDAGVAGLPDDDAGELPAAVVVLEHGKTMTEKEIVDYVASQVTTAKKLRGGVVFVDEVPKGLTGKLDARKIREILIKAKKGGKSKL
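Purified P. pyralis luciferase, 10 nM final, with Km-level 10 uM D-luciferin and 10 uM ATP in 50 mM Tris acetate pH 7.5, 10 mM Mg acetate, 0.01% Tween-20, 0.05% BSA; 6-point qHTS titration about 60 µM downward; luminescence read.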
ELG1 genotoxic = inducers of genotoxicity in HEK293T ELG1-luciferase cells | HEK293T ELG1-luciferase reporter, luminescence, 16 h | Potency, µM (series often up to 46 µM), for inactives: top-dose activity change, positive = activation, actives largely listed as activators | 1.3% of 330,000 active | AID 504466; note: % of control where 0% means no effect; nearly all actives have a fitted effect of over 60% in size
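Screening used a luciferase reporter fused to human ELG1 in HEK293T cells. Luminescence was read on a CCD plate imager after 16 hr exposure and 30 min ONE-Glo incubation.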
NPC1 promoter act = activates the NPC1 promoter; Huh7 NPC1 promoter luciferase reporter, 24 h; 2.4% of 320,000 active; AID 485313; Potency, µM (doses to about 9.22 µM), for the others: at the top dose activation, actives largely listed as activators; note: % of control where 0% means no effect; nearly all actives have a fitted effect of over 60% in size
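Luminescence from an NPC1 promoter-driven luciferase reporter in stably transfected Huh7 cells was measured after 24 h compound treatment at 37 °C, followed by 10 min ambient incubation with luciferase detection reagent.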
The depositor's hits bear a star; [ ] = remark or other dose. Calls come from the whole dose curve; as a rule, active = well fitted curve in the direction sought with a large enough effect; inconclusive = small, poorly fitted or top-dose-only effect, or another doubt; inactive = no such curve, though single readings can be large; an effect the other way counts as inactive or inconclusive. Potency is the fitted concentration of half-maximal effect.

NNC(=O)COc1cccc2cccnc12 was read as Rab9 prom act 1%, SMN2 splice up 2%, FLuc modulator -5%, ELG1 genotoxic -2% and NPC1 promoter act -2%.
For Cc1ccc(NC(=O)c2cccs2)cc1NC(=O)c1cccc(F)c1 the results were Rab9 prom act 3%, FLuc modulator inconclusive, ELG1 genotoxic -5% and NPC1 promoter act -1%.
For CCC(C)N(C(=O)COC(=O)Cc1n[nH]c(=O)c2ccccc12)C1CCS(=O)(=O)C1 (stereo not given) the results were Rab9 prom act -1%, SMN2 splice up -5%, FLuc modulator 1%, ELG1 genotoxic 0% and NPC1 promoter act -1%.
Cc1cc(NC(=O)c2ccc(Cl)cc2)ccc1NC(=O)c1ccccc1Cl was read as Rab9 prom act 16%, FLuc modulator 12µM*, ELG1 genotoxic -6% and NPC1 promoter act 4%.
For COc1ccc(/C=C2\SC(=S)N(CCC(=O)Nc3ccc(C(=O)O)cc3)C2=O)cc1 the results were Rab9 prom act 0%, FLuc modulator 3µM*, ELG1 genotoxic inconclusive and NPC1 promoter act 12%.
Screening Nc1nnc(SCC(=O)c2ccc3ccccc3c2)s1 returned Rab9 prom act 4µM*, SMN2 splice up inconclusive, FLuc modulator 19µM*, ELG1 genotoxic 12µM* and NPC1 promoter act 4.5µM*.
For O=S(=O)(Nc1ccc(Cl)cn1)c1ccc(F)cc1 the results were Rab9 prom act -1%, FLuc modulator -6%, ELG1 genotoxic -6% and NPC1 promoter act -1%.
For CCc1ccc(-c2ccc(SCc3ccccn3)nn2)cc1 the results were Rab9 prom act inconclusive, SMN2 splice up inconclusive, FLuc modulator 8.5µM*, ELG1 genotoxic inconclusive and NPC1 promoter act 3.2µM*.
For O=C(c1cccc(OCc2ccccc2)c1)N1CCOCC1 the results were Rab9 prom act 3%, SMN2 splice up 17%, FLuc modulator -8%, ELG1 genotoxic 8% and NPC1 promoter act 6%.
For CCOC(=O)CSc1nc2ccc(NC(=O)c3ccc(C)cc3)cc2s1 the results were FLuc modulator 5.4µM*.
Screening O=C(NNC(=O)c1ccc2ccccc2n1)c1ccc(O)cc1 returned Rab9 prom act -3%, FLuc modulator inconclusive, ELG1 genotoxic 1% and NPC1 promoter act -3%.
Screening CCOc1ccccc1NC(=O)c1c(C)cc(C)nc1SCC(=O)c1cccc(OC)c1 returned FLuc modulator -9%.
COc1ccc(-c2nnc(SCC#N)o2)cc1 was read as Rab9 prom act 1%, SMN2 splice up -10%, FLuc modulator -7%, ELG1 genotoxic inconclusive and NPC1 promoter act 0%.
For CC(NC(=O)Nc1ccccc1C(F)(F)F)c1c(-n2cccc2)sc2c1CCCC2 (stereo not given) the results were FLuc modulator -11%.
For COc1ccccc1N=C1NC(=O)/C(=C/c2ccc(N(C)C)cc2)S1 the results were Rab9 prom act 4%, FLuc modulator 1.1µM*, ELG1 genotoxic inconclusive and NPC1 promoter act -11%.
For CCCc1nn(C)c(C(=O)Nc2cccc(CC)c2)c1Cl the results were Rab9 prom act inconclusive, SMN2 splice up inconclusive, FLuc modulator 17µM*, ELG1 genotoxic 5% and NPC1 promoter act inconclusive.
`O=C(NCCC(=O)N1CCC2(CC1)NCCc1[nH]cnc12)c1ccc(Br)cc1` gave Rab9 prom act 0%, FLuc modulator -1%, ELG1 genotoxic 3% and NPC1 promoter act -3%.
For O=C(N/N=C/c1ccccn1)c1cc(-c2ccc(Cl)cc2)nc2ccccc12 the results were Rab9 prom act -4%, SMN2 splice up -81%, FLuc modulator 6.7µM*, ELG1 genotoxic 17% and NPC1 promoter act 0%.
`N/C(=N\OC(=O)CSc1ccccc1)c1ccc([N+](=O)[O-])cc1` gave Rab9 prom act 13%, SMN2 splice up inconclusive, FLuc modulator 19µM*, ELG1 genotoxic inconclusive and NPC1 promoter act 12%.
Screening O=C(NCC(=O)N1CCCC(C(F)(F)F)C1)c1ccco1 (stereo not given) returned Rab9 prom act 2%, FLuc modulator 3%, ELG1 genotoxic 3% and NPC1 promoter act -3%.
COC(=O)/C(=C\C=C\c1ccccc1)NC(=O)c1ccccc1 was read as Rab9 prom act 5%, SMN2 splice up -7%, FLuc modulator inconclusive, ELG1 genotoxic -6% and NPC1 promoter act -4%.
`CC(=O)Nc1ccc(S(=O)(=O)Nc2nc3ccccc3nc2Nc2ccc3ccccc3c2)cc1` gave Rab9 prom act 1%, SMN2 splice up inconclusive, FLuc modulator 9.5µM*, ELG1 genotoxic -1% and NPC1 promoter act -1%.
Screening CC(C)c1ccc2oc(-c3ccc(NC(=O)c4cc5ccccc5o4)cc3)nc2c1 returned SMN2 splice up -23% and FLuc modulator -2%.
COc1ccccc1C(=O)NNC(=O)c1ccccc1 was read as Rab9 prom act inconclusive, FLuc modulator 9.5µM*, ELG1 genotoxic 8.2µM* and NPC1 promoter act 2.5µM*.
For Cc1ccc(/C=N/c2sc3c(c2C#N)CCC3)o1 the results were Rab9 prom act 2%, SMN2 splice up 4%, FLuc modulator 1.3µM*, ELG1 genotoxic inconclusive and NPC1 promoter act 6%.
For Cn1ccsc1=NC(=O)c1cccc(OC(F)F)c1 the results were Rab9 prom act inconclusive, FLuc modulator 15µM*, ELG1 genotoxic inconclusive and NPC1 promoter act 3.5µM*.
`CC#CCN1c2ccccc2[C@]23C[C@@H](C(=O)OC)N(S(=O)(=O)c4cccs4)C2=NC(C(=O)OC)=C(C(=O)OC)[C@H]13` gave SMN2 splice up 6%[9.22 µM].
For COc1cccc2c1OCC/C2=N\NC(=O)COc1ccccc1C the results were Rab9 prom act 1%, SMN2 splice up 17%, FLuc modulator 6.7µM*, ELG1 genotoxic 9% and NPC1 promoter act 9%.
Screening Cc1snc(SCC(=O)c2ccc(F)cc2)c1C#N returned Rab9 prom act 2.8µM*, SMN2 splice up 20%, FLuc modulator inconclusive, ELG1 genotoxic 10% and NPC1 promoter act inconclusive.
Cc1ccc(NC(=O)Nc2ccccc2C(N)=O)cc1 was read as Rab9 prom act 15%, FLuc modulator 2.7µM*, ELG1 genotoxic 12% and NPC1 promoter act 17%.
Cc1ccc(-n2c(=O)[nH]c3ncccc3c2=O)cc1 was read as Rab9 prom act -12%, FLuc modulator 1%, ELG1 genotoxic 1% and NPC1 promoter act -1%.
For CC(C)(C)Nc1ncnc2sc(-c3ccccc3)cc12 the results were Rab9 prom act -1%, FLuc modulator inconclusive, ELG1 genotoxic -4% and NPC1 promoter act -1%.
Screening CCOC(=O)c1ccc(NC(=O)Cc2coc3cc(C)cc(C)c23)cc1 returned SMN2 splice up -14% and FLuc modulator 1%.
